Tests used:
Assay in all cases: PBM binding z-score (relative to random genomic background probes); higher = stronger binding; sequences stand for … in GC…GCGATTGACAGCGTAGAATGAAGG
[1] = test system: FXR:RXRa (NR concentration 270 nM, RXRa partner concentration 90 nM)
Procedure, shortened: (§1)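 Ligand-free nuclear receptor dimers were applied to custom Agilent 4×180K protein-binding microarrays whose double-stranded probes carried direct-repeat seeds, single-nucleotide variants, half-site ablations and random human genomic background sequences in 34-nt variable regions. Incubation lasted 1 h. Binding z-scores were computed against the random background probes from regression-normalized fluorescence.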

[2] = test system: LXRa:RXRa (NR concentration 270 nM, RXRa partner concentration 90 nM)
Procedure, shortened: as §1

[3] = test system: LXRa homodimer (NR concentration 270 nM)
Procedure, shortened: as §1

[4] = test system: LXRb:RXRa (NR concentration 270 nM, RXRa partner concentration 90 nM)
Procedure, shortened: as §1

[5] = test system: PPARa:RXRa (NR concentration 270 nM, RXRa partner concentration 90 nM)
Procedure, shortened: as §1

[6] = test system: PPARg:RXRa (NR concentration 180 nM, RXRa partner concentration 90 nM)
Procedure, shortened: as §1

[7] = test system: PPARg:RXRa 270nM:90nM, anti-RXR (NR concentration 270 nM, RXRa partner concentration 90 nM)
Procedure, shortened: as §1

[8] = test system: PPARg:RXRa 30nM:10nM, anti-RXR (NR concentration 30 nM, RXRa partner concentration 10 nM)
Procedure, shortened: as §1

[9] = test system: PPARg:RXRa 90nM:30nM, anti-RXR (NR concentration 90 nM, RXRa partner concentration 30 nM)
Procedure, shortened: as §1

Sequence	PBM binding z-score [1]	PBM binding z-score [2]	PBM binding z-score [3]	PBM binding z-score [4]	PBM binding z-score [5]	PBM binding z-score [6]	PBM binding z-score [7]	PBM binding z-score [8]	PBM binding z-score [9]
TCGAGTAGGTTACGGGGGGATTCAGGGATGAAGA	2.95	2.87	1.21	5.21	3.11	5.11	4.06	3.29	4.14
TCGAGTAGGTTACGGGGACATTCAGGGATGAAGA	0.831	0.995	-0.0512	0.999	2.4	3.19	3.06	1.81	2.27
CTATGTAGGTTAAGGGGGACATTCAGTTTGAAAG	1.22	1.63	0.816	3.58	5.12	8.82	8.59	7.64	9.61
TCGAGTAGGTTACTGGGGCATTCAGGGATGAAGA	0.441	0.372	-0.186	0.462	3.51	4.99	4.53	2.29	3.46
TCGAGTAGGTTACGGGGGCATGCAGGGATGAAGA	2.17	2.53	0.37	4.94	4.27	6.15	5.69	3.6	4.99
CTATGCAGGTTAAGGGGGTCATTCAGTTTGAAAG	5.02	5.01	3	6.31	5.63	5.77	6.3	3.13	5.29
CCAAGTAGGTTACGAGGGGGCATTCAGTGCGAAT	3.42	7.37	1.65	6.39	4.05	4.83	4.89	2.33	3.81
CCGAGTAGGTTACGAGGGGGCATTCAATGCGAAT	2.32	7.34	1.1	6.15	3.62	2.64	3.7	1.21	2.45
TCGAGTAGGTTCCGGGGGCATTCAGGGATGAAGA	2.36	1.8	0.316	4.06	2.5	0.485	2.22	1.38	2.24
CCGAGTAGGTTACGAGGGGGCCTTCAGTGCGAAT	0.952	2.66	0.0596	3.94	2.44	1.5	2.53	0.553	1.8
TCGAGTAGGTTATGGGGGCATTCAGGGATGAAGA	1.82	2.24	0.602	4.74	3.71	4.86	4.86	2.99	4.23
CTATCTAGGTTAAGGGGGTCATTCAGTTTGAAAG	5.03	4.71	2.63	6.25	5.95	8.5	7.76	6.25	7.89
CTATGTAGGTTAAGGGGGTGATTCAGTTTGAAAG	1.52	1.98	0.79	3.83	4.69	7.43	6.74	4.44	6.29
TCTAGTAGGTTACGGGGGCATTCAGGGATGAAGA	3.33	3.71	1.27	5.76	4.95	8	6.8	5.71	6.87
TCGAGTAGGTTACGGGGGCATTCACGGATGAAGA	2.41	2.89	0.361	4.92	4.38	5.82	6.16	3.37	5.06
